About 160 (5.9%) of roughly 2,700 compounds showed an effect of 50% or more. This excerpt belongs to a sample that is enriched for strong results.
Target: Nonstructural protein 3 (Zika virus) (UniProt A0A024AXB9)
[1] = PRVABC59, Concentration 15.0 uM, Number of replicates 1.0
[2] = PRVABC59, Concentration 50.0 uM, Number of replicates 1.0

Chain of Nonstructural protein 3 (Zika virus) (A0A024AXB9 as listed by the source): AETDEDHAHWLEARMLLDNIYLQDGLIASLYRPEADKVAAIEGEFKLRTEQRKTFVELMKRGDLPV

## O=C(Nc1cccc(Cl)c1Br)c1cc(Cl)ccc1NS(=O)(=O)c1ccc(Oc2ccccc2Cl)cc1
[1]
  inhibition: 25.4%

## CC(=O)Nc1ccc(NC(=O)c2cc(Cl)ccc2NS(=O)(=O)c2ccc(Oc3ccccc3Cl)cc2)c(C(F)(F)F)c1
[1]
  inhibition: 23.4%

## COc1cc(NC(=O)c2cc(Cl)ccc2NS(=O)(=O)c2ccc(Oc3ccccc3Cl)cc2)ccc1Br
[1]
  inhibition: 60.4%

## O=C(Nc1ccc(F)c(Br)c1)c1cc(Cl)ccc1NS(=O)(=O)c1ccc(Oc2ccccc2Cl)cc1
[1]
  inhibition: 48.7%

## O=C(Nc1ccc(Br)c(C(F)(F)F)c1)c1cc(Cl)ccc1NS(=O)(=O)c1ccc(Oc2ccccc2Cl)cc1
[1]
  inhibition: 29.1%

## COc1cc(NC(=O)c2cc(Cl)ccc2NS(=O)(=O)c2ccc(Oc3ccccc3Cl)cc2)cc(OC)c1
[1]
  inhibition: 24.1%

## O=C(Nc1cc(Br)ccc1F)c1cc(Cl)ccc1NS(=O)(=O)c1ccc(Oc2ccccc2Cl)cc1
[1]
  inhibition: 24.4%

## Cc1ccc(NC(=O)c2cc(Cl)ccc2NS(=O)(=O)c2ccc(Oc3ccccc3Cl)cc2)cc1Br
[1]
  inhibition: 43.3%

## COc1ccc(-c2cc(NC(=O)c3cc(Cl)ccc3NS(=O)(=O)c3ccc(Oc4ccccc4Cl)cc3)[nH]n2)cc1
[1]
  inhibition: 57.5%

## COc1ccc(Cl)c(NC(=O)c2cc(Cl)ccc2NS(=O)(=O)c2ccc(Oc3ccccc3Cl)cc2)c1
[1]
  inhibition: 25.8%

## COc1ccc(NC(=O)c2cc(Cl)ccc2NS(=O)(=O)c2ccc(Oc3ccccc3Cl)cc2)cc1C(F)(F)F
[1]
  inhibition: 51.3%

## O=C(Nc1ccc(Br)cc1O)c1cc(Cl)ccc1NS(=O)(=O)c1ccc(Oc2ccccc2Cl)cc1
[1]
  inhibition: 58.9%

## O=Cc1ccc(N2CCC(C(=O)Nc3ccc(-n4cccn4)cc3)CC2)cc1
[2]
  inhibition: 21.4%

## Cn1cc(NC(=O)c2ccccc2-c2ccc(C(=O)O)nc2)cn1
PRVABC59, Concentration 49.5 uM, Number of replicates 2.0, Standard deviation 2.4498358087391408 %
  inhibition: -1.15%
PRVABC59, Concentration 99.01 uM, Number of replicates 2.0, Standard deviation 1.6656005687321722 %
  inhibition: -0.876%
PRVABC59, Concentration 198.0 uM, Number of replicates 2.0, Standard deviation 2.3203289956835937 %
  inhibition: 3.27%

## O=C(NCCc1c[nH]c2cccnc12)[C@@]1(c2ccc(F)cc2)CCCNC1
PRVABC59, Concentration 49.5 uM, Number of replicates 2.0, Standard deviation 1.1099611949443484 %
  inhibition: 2.3%
PRVABC59, Concentration 99.01 uM, Number of replicates 2.0, Standard deviation 0.8664361984862207 %
  inhibition: -0.092%
PRVABC59, Concentration 198.0 uM, Number of replicates 2.0, Standard deviation 1.4816570758007732 %
  inhibition: -1.42%

## O=C(c1cc(Cl)ccc1NS(=O)(=O)c1ccc(Oc2ccccc2Cl)cc1)N1CCN(C(=O)[C@@H]2CCCO2)CC1
[1]
  inhibition: -3.32%

## CC(C)c1cccc(C(C)C)c1NC(=O)C1CCN(c2ccc(C=O)cc2)CC1
[2]
  inhibition: 22.1%

## O=Cc1ccc(N2CCC(C(=O)N3CCC(Cc4ccccc4)CC3)CC2)cc1
[2]
  inhibition: 24.7%

## CNC(=O)[C@H]1CCN(S(=O)(=O)c2ccc(Oc3ccccc3Cl)cc2)C1
PRVABC59, Concentration 49.5 uM, Number of replicates 2.0, Standard deviation 2.3503648629811855 %
  inhibition: 6.33%
PRVABC59, Concentration 99.01 uM, Number of replicates 2.0, Standard deviation 2.692773952478603 %
  inhibition: 8.32%
PRVABC59, Concentration 198.0 uM, Number of replicates 2.0, Standard deviation 0.3043636351088153 %
  inhibition: 5.71%

## CC(=O)N1CCC(N(C)C(=O)c2cc(Cl)ccc2NS(=O)(=O)c2ccc(Oc3ccccc3Cl)cc2)CC1
[1]
  inhibition: 11.3%

## Cc1cc(CO)c2cccc(CC(=O)NCCc3ncc[nH]3)c2n1
PRVABC59, Concentration 49.95 uM, Number of replicates 2.0, Standard deviation 0.020358613704702253 %
  inhibition: 12.5%
PRVABC59, Concentration 99.9 uM, Number of replicates 2.0, Standard deviation 0.02544995300481825 %
  inhibition: 32.3%

## O=C(Nc1ncc(F)cc1Br)c1cc(Cl)ccc1NS(=O)(=O)c1ccc(Oc2ccccc2Cl)cc1
[1]
  inhibition: 23.4%

## CCc1cc(Br)ccc1NC(=O)c1cc(Cl)ccc1NS(=O)(=O)c1ccc(Oc2ccccc2Cl)cc1
[1]
  inhibition: 41.5%

## COc1cc(Cl)c(C)cc1NC(=O)c1cc(Cl)ccc1NS(=O)(=O)c1ccc(Oc2ccccc2Cl)cc1
[1]
  inhibition: 22.4%

## O=C(Nc1ncc(Br)cc1O)c1cc(Cl)ccc1NS(=O)(=O)c1ccc(Oc2ccccc2Cl)cc1
[1]
  inhibition: 55.3%

## COc1ncc(NC(=O)c2cc(Cl)ccc2NS(=O)(=O)c2ccc(Oc3ccccc3Cl)cc2)cc1Br
[1]
  inhibition: 67.3%

## O=C(Nc1cnc(Cl)c(Br)c1)c1cc(Cl)ccc1NS(=O)(=O)c1ccc(Oc2ccccc2Cl)cc1
[1]
  inhibition: 23%

## COc1ncc(Br)cc1NC(=O)c1cc(Cl)ccc1NS(=O)(=O)c1ccc(Oc2ccccc2Cl)cc1
[1]
  inhibition: 22.9%

## O=C(Nc1ncc(Br)nc1Cl)c1cc(Cl)ccc1NS(=O)(=O)c1ccc(Oc2ccccc2Cl)cc1
[1]
  inhibition: 16.8%

## COc1cc(Br)ccc1NC(=O)c1cc(Cl)ccc1NS(=O)(=O)c1ccc(Oc2ccccc2Cl)cc1
[1]
  inhibition: 56.4%

## COc1ccc(CNC(=O)c2cc(Cl)ccc2NS(=O)(=O)c2ccc(Oc3ccccc3Cl)cc2)cc1F
[1]
  inhibition: 26.5%

## O=C(c1cc(Cl)ccc1NS(=O)(=O)c1ccc(Oc2ccccc2Cl)cc1)N1CCN(c2ncccn2)CC1
[1]
  inhibition: 7.48%

## O=Cc1ccc(N2CCC(C(=O)Nc3ccccc3I)CC2)cc1
[2]
  inhibition: 24.9%

## O=Cc1ccc(N2CCC(C(=O)Nc3ccc(Br)c(Cl)c3Cl)CC2)cc1
[2]
  inhibition: 20.9%

## CC(C)(C)N(C[C@H](O)c1ccc(O)c(CO)c1)C(=O)c1cc(Cl)ccc1NS(=O)(=O)c1ccc(Oc2ccccc2Cl)cc1
[1]
  inhibition: 14.6%

## COc1ccccc1OCCCN(C)C(=O)C1CCN(c2ccc(C=O)cc2)CC1
[2]
  inhibition: 22.6%

## CC(C)(COC(=O)c1cccc(F)c1)NC(=O)c1cc(N)cc(Cl)c1
PRVABC59, Concentration 49.5 uM, Number of replicates 2.0, Standard deviation 1.1247891306000573 %
  inhibition: 3.45%
PRVABC59, Concentration 99.01 uM, Number of replicates 2.0, Standard deviation 1.4129417390724304 %
  inhibition: 5.8%
PRVABC59, Concentration 198.0 uM, Number of replicates 2.0, Standard deviation 1.2082537148179389 %
  inhibition: 9%

## NCc1cccc(NC(=O)C2CN(C(=O)OCc3ccccc3)C2)c1
PRVABC59, Concentration 49.5 uM, Number of replicates 2.0, Standard deviation 0.7047125451631892 %
  inhibition: 1.12%
PRVABC59, Concentration 99.01 uM, Number of replicates 2.0, Standard deviation 1.0691153353532887 %
  inhibition: 3.88%
PRVABC59, Concentration 198.0 uM, Number of replicates 2.0, Standard deviation 0.2800776094724739 %
  inhibition: 10.1%

## O=Cc1ccc(N2CCC(C(=O)NCCNC(=O)c3ccccc3Cl)CC2)cc1
[2]
  inhibition: 20.1%

## CC(=O)N[C@@H](CCCCN)C(=O)Nc1ccccc1Cc1cccc2c(CO)cc(C)nc12
PRVABC59, Concentration 49.95 uM, Number of replicates 2.0, Standard deviation 1.4556435772845158 %
  inhibition: -3.65%
PRVABC59, Concentration 99.9 uM, Number of replicates 2.0, Standard deviation 0.5191459981690598 %
  inhibition: 11.6%

## CC(=O)N[C@@H](CCCCN)C(=O)Nc1cccc2c(CO)cc(C)nc12
PRVABC59, Concentration 49.95 uM, Number of replicates 2.0, Standard deviation 2.062511665720634 %
  inhibition: 70.2%
PRVABC59, Concentration 99.9 uM, Number of replicates 2.0, Standard deviation 0.26572610179233236 %
  inhibition: 93.5%

## CC(=O)N[C@@H](CCCN)C(=O)Nc1cccc2c(CO)cc(C)nc12
PRVABC59, Concentration 49.95 uM, Number of replicates 2.0, Standard deviation 2.340889239911572 %
  inhibition: 9.01%
PRVABC59, Concentration 99.9 uM, Number of replicates 2.0, Standard deviation 2.049858170273299 %
  inhibition: 41.2%

## CC(=O)N[C@@H](Cc1ccc(CN)cc1)C(=O)Nc1cccc2c(CO)cc(C)nc12
PRVABC59, Concentration 49.95 uM, Number of replicates 2.0, Standard deviation 1.5120886598590335 %
  inhibition: 62.5%
PRVABC59, Concentration 99.9 uM, Number of replicates 2.0, Standard deviation 0.31634008358167093 %
  inhibition: 95.8%

## CC(=O)N[C@@H](CCCN)C(=O)Nc1ccccc1Cc1cccc2c(CO)cc(C)nc12
PRVABC59, Concentration 49.95 uM, Number of replicates 2.0, Standard deviation 1.2164295290794762 %
  inhibition: 11.2%
PRVABC59, Concentration 99.9 uM, Number of replicates 2.0, Standard deviation 0.5089666913167087 %
  inhibition: 30.6%

## Cc1cc(CO)c2cccc(C[C@H](NC(=O)Cc3cccc(CN)c3)C(=O)O)c2n1
PRVABC59, Concentration 49.95 uM, Number of replicates 2.0, Standard deviation 1.661005908968333 %
  inhibition: -1.72%
PRVABC59, Concentration 99.9 uM, Number of replicates 2.0, Standard deviation 1.2746087015891263 %
  inhibition: 6.96%

## Cn1cc(CNC(=O)c2ccccc2[C@@H]2CCCNC2)cn1
PRVABC59, Concentration 49.5 uM, Number of replicates 2.0, Standard deviation 1.3820269413959925 %
  inhibition: -1.82%
PRVABC59, Concentration 99.01 uM, Number of replicates 2.0, Standard deviation 1.129463511127855 %
  inhibition: -0.227%
PRVABC59, Concentration 198.0 uM, Number of replicates 2.0, Standard deviation 0.6425212666298173 %
  inhibition: 0.6%
